Measured values: PubChem BioAssay (NCATS)
Results filed as inconclusive are left out. Entries that show only a call come without a potency. Calls of active or inactive are those of the source. Calls follow the shape of the dose curve; as a rule, active = well fitted inhibition curve with a large enough effect; inconclusive = small, poorly fitted or top-dose-only effect; inactive = flat fitted curve, though single readings scatter.

Columns and labels:
Assay in all cases: qHTS profiling for inhibitors of Plasmodium falciparum proliferation (AID 504749); also: nearly all actives have a fitted effect of over 60% in size
Details in all cases: P. falciparum in erythrocytes, SYBR Green DNA, 72 h; series mostly up to 28.7 µM
P93_24 = system: P93_24
Procedure, shortened: (§1)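 SYBR Green fluorescence of parasite DNA, read after lysis and overnight dark incubation, measured growth over 72 h in erythrocyte culture at 0.3% parasitemia and 2.5% hematocrit. Data normalised to DMSO and 0.29 uM artemisinin, with plate-drift correction.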

P94_40 = system: P94_40
Procedure, shortened: as §1

PAD = system: PAD
Procedure, shortened: as §1

PC15 = system: PC15
Procedure, shortened: as §1

PC26 = system: PC26
Procedure, shortened: as §1

PC49 = system: PC49
Procedure, shortened: as §1

SC27B = system: SC27B
Procedure, shortened: as §1

TAB109 = system: TAB109
Procedure, shortened: as §1

TAB113 = system: TAB113
Procedure, shortened: as §1

TAB165 = system: TAB165
Procedure, shortened: as §1
Potency is read from the fitted curve at half-maximal effect.

## NC(=O)NO
P93_24
  Potency: inactive
P94_40
  Potency: inactive
PAD
  Potency: inactive
PC15
  Potency: inactive
PC26
  Potency: inactive
PC49
  Potency: inactive
SC27B
  Potency: inactive
TAB109
  Potency: inactive
TAB113
  Potency: inactive
TAB165
  Potency: inactive

## NS(=O)(=O)c1cc2c(cc1Cl)NCNS2(=O)=O
P93_24
  Potency: inactive
P94_40
  Potency: inactive
PAD
  Potency: inactive
PC15
  Potency: inactive
PC26
  Potency: inactive
PC49
  Potency: inactive
SC27B
  Potency: inactive
TAB109
  Potency: inactive
TAB113
  Potency: inactive
TAB165
  Potency: inactive

## CC(C)(C)C(=O)Oc1ccc(S(=O)(=O)Nc2ccccc2C(=O)NCC(=O)O)cc1
P93_24
  Potency: inactive
P94_40
  Potency: inactive
PAD
  Potency: inactive
PC15
  Potency: inactive
PC26
  Potency: inactive
PC49
  Potency: inactive
SC27B
  Potency: inactive
TAB109
  Potency: inactive
TAB113
  Potency: inactive
TAB165
  Potency: inactive

## Cc1cn([C@H]2C=C[C@@H](CO)O2)c(=O)[nH]c1=O
P93_24
  Potency: inactive
P94_40
  Potency: inactive
PAD
  Potency: inactive
PC15
  Potency: inactive
PC26
  Potency: inactive
PC49
  Potency: inactive
SC27B
  Potency: inactive
TAB109
  Potency: inactive
TAB113
  Potency: inactive
TAB165
  Potency: inactive

## Cc1cc(C(C)(C)C)c(O)c(C)c1CC1=NCCN1
P93_24
  Potency: inactive
P94_40
  Potency: inactive
PAD
  Potency: inactive
PC15
  Potency: inactive
PC26
  Potency: inactive
PC49
  Potency: inactive
SC27B
  Potency: inactive
TAB109
  Potency: inactive
TAB113
  Potency: inactive
TAB165
  Potency: inactive

## CN1C(C(=O)Nc2ccccn2)=C(O)c2ccccc2S1(=O)=O
P93_24
  Potency: inactive
P94_40
  Potency: inactive
PAD
  Potency: inactive
PC15
  Potency: inactive
PC26
  Potency: inactive
PC49
  Potency: inactive
SC27B
  Potency: inactive
TAB109
  Potency: inactive
TAB113
  Potency: inactive
TAB165
  Potency: inactive

## Clc1ccc2nsnc2c1NC1=NCCN1
P93_24
  Potency: inactive
P94_40
  Potency: inactive
PAD
  Potency: inactive
PC15
  Potency: inactive
PC26
  Potency: inactive
PC49
  Potency: inactive
SC27B
  Potency: inactive
TAB109
  Potency: inactive
TAB113
  Potency: inactive
TAB165
  Potency: inactive

## CN1CCC(=C2c3ccccc3C=Cc3ccccc32)CC1
P93_24
  Potency: inactive
P94_40
  Potency: inactive
PAD
  Potency: inactive
PC15
  Potency: inactive
PC26
  Potency: inactive
PC49
  Potency: inactive
SC27B
  Potency: inactive
TAB109
  Potency: inactive
TAB113
  Potency: inactive
TAB165
  Potency: inactive

## CN(C)c1nc(N(C)C)nc(N(C)C)n1
P93_24
  Potency: inactive
P94_40
  Potency: inactive
PAD
  Potency: inactive
PC15
  Potency: inactive
PC26
  Potency: inactive
PC49
  Potency: inactive
SC27B
  Potency: inactive
TAB109
  Potency: inactive
TAB113
  Potency: inactive
TAB165
  Potency: inactive

## Clc1ccccc1C(c1ccccc1)(c1ccccc1)n1ccnc1
P93_24
  Potency: 126 nM (active)
P94_40
  Potency: 631 nM (active)
PAD
  Potency: 355 nM (active)
PC15
  Potency: 1 µM (active)
PC26
  Potency: 572 nM (active)
PC49
  Potency: 1 µM (active)
SC27B
  Potency: 398 nM (active)
TAB109
  Potency: 794 nM (active)
TAB113
  Potency: 631 nM (active)
TAB165
  Potency: 100 nM (active)

## Nc1nnc(-c2cccc(Cl)c2Cl)c(N)n1
P93_24
  Potency: inactive
P94_40
  Potency: inactive
PAD
  Potency: inactive
PC15
  Potency: inactive
PC26
  Potency: inactive
PC49
  Potency: inactive
SC27B
  Potency: inactive
TAB109
  Potency: inactive
TAB113
  Potency: inactive
TAB165
  Potency: inactive

## Nc1nc2c(ncn2COC(CO)CO)c(=O)[nH]1
P93_24
  Potency: inactive
P94_40
  Potency: inactive
PAD
  Potency: inactive
PC15
  Potency: inactive
PC26
  Potency: inactive
PC49
  Potency: inactive
SC27B
  Potency: inactive
TAB109
  Potency: inactive
TAB113
  Potency: inactive
TAB165
  Potency: inactive

## CC(=O)OCC(CCn1cnc2cnc(N)nc21)COC(C)=O
P93_24
  Potency: inactive
P94_40
  Potency: inactive
PAD
  Potency: inactive
PC15
  Potency: inactive
PC26
  Potency: inactive
PC49
  Potency: inactive
SC27B
  Potency: inactive
TAB109
  Potency: inactive
TAB113
  Potency: inactive
TAB165
  Potency: inactive

## CCC1(c2ccccc2)C(=O)NCNC1=O
P93_24
  Potency: inactive
P94_40
  Potency: inactive
PAD
  Potency: inactive
PC15
  Potency: inactive
PC26
  Potency: inactive
PC49
  Potency: inactive
SC27B
  Potency: inactive
TAB109
  Potency: inactive
TAB113
  Potency: inactive
TAB165
  Potency: inactive

## CCOC(=O)C(C)(C)Oc1ccc(Cl)cc1
P93_24
  Potency: inactive
P94_40
  Potency: inactive
PAD
  Potency: inactive
PC15
  Potency: inactive
PC26
  Potency: inactive
PC49
  Potency: inactive
SC27B
  Potency: inactive
TAB109
  Potency: inactive
TAB113
  Potency: inactive
TAB165
  Potency: inactive

## O=C1N(c2ccccc2)c2ccccc2C1(Cc1ccncc1)Cc1ccncc1
P93_24
  Potency: inactive
P94_40
  Potency: inactive
PAD
  Potency: inactive
PC15
  Potency: inactive
PC26
  Potency: inactive
PC49
  Potency: inactive
SC27B
  Potency: inactive
TAB109
  Potency: inactive
TAB113
  Potency: inactive
TAB165
  Potency: inactive

## Cn1cnc2c1c(=O)[nH]c(=O)n2C
P93_24
  Potency: inactive
P94_40
  Potency: inactive
PAD
  Potency: inactive
PC15
  Potency: inactive
PC26
  Potency: inactive
PC49
  Potency: inactive
SC27B
  Potency: inactive
TAB109
  Potency: inactive
TAB113
  Potency: inactive
TAB165
  Potency: inactive

## CC[N+](CC)(CC)CCOc1cccc(OCC[N+](CC)(CC)CC)c1OCC[N+](CC)(CC)CC
P93_24
  Potency: inactive
P94_40
  Potency: inactive
PAD
  Potency: inactive
PC15
  Potency: inactive
PC26
  Potency: inactive
PC49
  Potency: inactive
SC27B
  Potency: inactive
TAB109
  Potency: inactive
TAB113
  Potency: inactive
TAB165
  Potency: inactive

## Cc1cn([C@H]2C[C@H](N=[N+]=[N-])[C@@H](CO)O2)c(=O)[nH]c1=O
P93_24
  Potency: inactive
P94_40
  Potency: inactive
PAD
  Potency: inactive
PC15
  Potency: inactive
PC26
  Potency: inactive
PC49
  Potency: inactive
SC27B
  Potency: inactive
TAB109
  Potency: inactive
TAB113
  Potency: inactive
TAB165
  Potency: inactive

## CC(C)C(=O)Nc1ccc([N+](=O)[O-])c(C(F)(F)F)c1
P93_24
  Potency: inactive
P94_40
  Potency: inactive
PAD
  Potency: inactive
PC15
  Potency: inactive
PC26
  Potency: inactive
PC49
  Potency: inactive
SC27B
  Potency: inactive
TAB109
  Potency: inactive
TAB113
  Potency: inactive
TAB165
  Potency: inactive

## NCCCCCC(=O)O
P93_24
  Potency: inactive
P94_40
  Potency: inactive
PAD
  Potency: inactive
PC15
  Potency: inactive
PC26
  Potency: inactive
PC49
  Potency: inactive
SC27B
  Potency: inactive
TAB109
  Potency: inactive
TAB113
  Potency: inactive
TAB165
  Potency: inactive

## CCOC(=O)c1ncn2c1CN(C)C(=O)c1cc(F)ccc1-2
P93_24
  Potency: inactive
P94_40
  Potency: inactive
PAD
  Potency: inactive
PC15
  Potency: inactive
PC26
  Potency: inactive
PC49
  Potency: inactive
SC27B
  Potency: inactive
TAB109
  Potency: inactive
TAB113
  Potency: inactive
TAB165
  Potency: inactive

## NCCS(=O)(=O)O
P93_24
  Potency: inactive
P94_40
  Potency: inactive
PAD
  Potency: inactive
PC15
  Potency: inactive
PC26
  Potency: inactive
PC49
  Potency: inactive
SC27B
  Potency: inactive
TAB109
  Potency: inactive
TAB113
  Potency: inactive
TAB165
  Potency: inactive

## C[C@](N)(Cc1ccc(O)c(O)c1)C(=O)O
P93_24
  Potency: inactive
P94_40
  Potency: inactive
PAD
  Potency: inactive
PC15
  Potency: inactive
PC26
  Potency: inactive
PC49
  Potency: inactive
SC27B
  Potency: inactive
TAB109
  Potency: inactive
TAB113
  Potency: inactive
TAB165
  Potency: inactive

## CN1CCN2c3ccccc3Cc3ccccc3C2C1 (stereo not given)
P93_24
  Potency: inactive
P94_40
  Potency: inactive
PAD
  Potency: inactive
PC15
  Potency: inactive
PC26
  Potency: inactive
PC49
  Potency: inactive
SC27B
  Potency: inactive
TAB109
  Potency: inactive
TAB113
  Potency: inactive
TAB165
  Potency: inactive

## CS(=O)(=O)CCNCc1ccc(-c2ccc3ncnc(Nc4ccc(OCc5cccc(F)c5)c(Cl)c4)c3c2)o1
P93_24
  Potency: inactive
P94_40
  Potency: inactive
PAD
  Potency: inactive
PC15
  Potency: inactive
PC26
  Potency: inactive
PC49
  Potency: inactive
SC27B
  Potency: inactive
TAB109
  Potency: inactive
TAB113
  Potency: inactive
TAB165
  Potency: inactive

## COc1ccc2[nH]cc(CCNC(C)=O)c2c1
P93_24
  Potency: inactive
P94_40
  Potency: inactive
PAD
  Potency: inactive
PC15
  Potency: inactive
PC26
  Potency: inactive
PC49
  Potency: inactive
SC27B
  Potency: inactive
TAB109
  Potency: inactive
TAB113
  Potency: inactive
TAB165
  Potency: inactive

## CC(C)Cc1ccc(C(C)C(=O)O)cc1 (stereo not given)
P93_24
  Potency: inactive
P94_40
  Potency: inactive
PAD
  Potency: inactive
PC15
  Potency: inactive
PC26
  Potency: inactive
PC49
  Potency: inactive
SC27B
  Potency: inactive
TAB109
  Potency: inactive
TAB113
  Potency: inactive
TAB165
  Potency: inactive

## CS(=O)(=O)Nc1ccc([N+](=O)[O-])cc1Oc1ccccc1
P93_24
  Potency: inactive
P94_40
  Potency: inactive
PAD
  Potency: inactive
PC15
  Potency: inactive
PC26
  Potency: inactive
PC49
  Potency: inactive
SC27B
  Potency: inactive
TAB109
  Potency: inactive
TAB113
  Potency: inactive
TAB165
  Potency: inactive

## COc1ccccc1OCC(O)CN1CCN(CC(=O)Nc2c(C)cccc2C)CC1 (stereo not given)
P93_24
  Potency: inactive
P94_40
  Potency: inactive
PAD
  Potency: inactive
PC15
  Potency: inactive
PC26
  Potency: inactive
PC49
  Potency: inactive
SC27B
  Potency: inactive
TAB109
  Potency: inactive
TAB113
  Potency: inactive
TAB165
  Potency: inactive

## N[C@@H](Cc1c[nH]c2ccc(O)cc12)C(=O)O
P93_24
  Potency: inactive
P94_40
  Potency: inactive
PAD
  Potency: inactive
PC15
  Potency: inactive
PC26
  Potency: inactive
PC49
  Potency: inactive
SC27B
  Potency: inactive
TAB109
  Potency: inactive
TAB113
  Potency: inactive
TAB165
  Potency: inactive
